NOMO-1 viab: NOMO-1 AML cell viability reduction, primary screen, STK33 inhibitor project, CellTiter-Glo luminescence. NOMO-1 AML viability, 72 h. inhibition, % (concentration not given with the values). 37,000 tested, 7.5% active. AID 2330, 2010; in the data active = inhibition above about 80%
STK33 inh: STK33 kinase inhibitors, primary screen, biochemical, luminescence, ADP-Glo, MBP substrate. AID 2322, 2010. 27,000 tested, 0.44% active. inhibition, % at 12.5 µM. Serine/threonine-protein kinase 33 (Homo sapiens), Q9BYT3; in the data active = inhibition above about 20%
Target sequence (Q9BYT3 whole entry, looked up): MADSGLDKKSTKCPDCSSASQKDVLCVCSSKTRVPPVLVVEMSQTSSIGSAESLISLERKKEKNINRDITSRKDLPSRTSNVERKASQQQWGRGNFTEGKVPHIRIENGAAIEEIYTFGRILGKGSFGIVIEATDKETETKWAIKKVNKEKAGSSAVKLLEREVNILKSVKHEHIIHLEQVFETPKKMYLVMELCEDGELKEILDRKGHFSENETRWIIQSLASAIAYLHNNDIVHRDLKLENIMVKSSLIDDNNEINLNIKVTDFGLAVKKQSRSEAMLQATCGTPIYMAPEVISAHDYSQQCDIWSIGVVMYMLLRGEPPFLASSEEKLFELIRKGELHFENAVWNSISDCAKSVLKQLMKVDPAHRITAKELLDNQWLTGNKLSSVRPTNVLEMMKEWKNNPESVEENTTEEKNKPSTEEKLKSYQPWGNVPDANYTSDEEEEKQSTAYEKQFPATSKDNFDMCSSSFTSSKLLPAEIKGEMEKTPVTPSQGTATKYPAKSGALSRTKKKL
PD-1 reversal: activators reversing PD-1 mediated T-cell inhibition, primary screen, luminescence, primary human CD4 T cells, PD-L1 beads; 29,000 tested, under 10 active; activation, % (concentration not given with the values); CellTiter-Glo 96 h; AID 2316, 2010; call rule not given here;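 also: 0% = median vehicle wells and 100% = positive control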
* = called active by the depositor; . = no result shown. Shown is part of a subset that was picked to be rich in hits.

SMILES | NOMO-1 viab | STK33 inh | PD-1 reversal
C[C@@H]1CN([C@H](C)CO)C(=O)c2cc(NC(=O)NC3CCCCC3)ccc2O[C@@H]1CN(C)Cc1ccc(-c2ccccc2)cc1 | 87* | . | .
O=C(COc1ccc(Cl)cc1Cl)Nc1cc(C(=O)O)cc(C(=O)O)c1 | 15 | -8 | 1
C[C@H](CO)N1C[C@H](C)[C@H](CN(C)Cc2ccccc2)Oc2ccc(NC(=O)Nc3ccc(F)cc3)cc2CC1=O | 28 | 1 | -3
COc1ccc(NC(=O)C2CC(=O)NC(=Nc3ccccc3)S2)cc1 (stereo not given) | -6 | . | 2
CC1(C)CC[C@@]2(C(=O)O[C@@H]3O[C@H](CO)[C@@H](O)[C@H](O)[C@H]3O)C(C1)C1=CCC3[C@@]4(C)CC[C@@H](O[C@@H]5O[C@H](C(=O)O)[C@@H](O[C@@H]6OC[C@@H](O)[C@H](O)[C@H]6O)[C@H](O[C@@H]6OC[C@](O)(CO)[C@H]6O)[C@H]5O)C(C)(C)C4CC[C@@]3(C)[C@]1(C)C[C@H]2O (stereo not given in full) | 5 | -1 | -1
C[C@@H]1CN([C@@H](C)CO)C(=O)c2cccc(NC(=O)Nc3ccc(C(F)(F)F)cc3)c2O[C@H]1CN(C)S(=O)(=O)c1cccs1 | 88* | . | .
CCn1c2ccccc2c2cc(NC(=O)COc3ccc([N+](=O)[O-])cc3)ccc21 | -27 | 1 | .
O=c1c(-c2ccccc2)c(O)cc(-c2ccc(F)cc2)n1-c1ccccc1 | -22 | . | 0
CC/C=C\C=C1\C(=O)C=CC1CCCCCCCC(=O)O (stereo not given) | . | -1 | .
COc1ccc(CN(C)C[C@@H]2Oc3c(NC(=O)Nc4ccc(F)cc4)cccc3C(=O)N([C@H](C)CO)C[C@H]2C)cc1 | 94* | . | -5
O=C(O)Cn1c(=O)n(CC(=O)O)c2ccccc21 | 30 | -3 | .
O=C(CC1Nc2cccc3cccc(c23)NC1=O)Nc1ccc([N+](=O)[O-])cc1 (stereo not given) | 124* | 4 | -10
O=c1cc(-c2ccccc2)oc2c(O)c(O)ccc12 | 101* | 14 | .
Cc1cc(Cl)ccc1NC(=O)c1ccc(OCC(=O)Nc2ccccc2)cc1 | 35 | 2 | -1
Cc1ccc(S(=O)(=O)Nc2cccc3c2O[C@@H](CN(C)Cc2ccc(Cl)c(Cl)c2)[C@@H](C)CN([C@H](C)CO)C3=O)cc1 | 119* | . | -5
C[C@@H]1CC[C@]2(C(=O)O)CC[C@]3(C)C(=CCC4[C@@]5(C)CC[C@@H](O)[C@](C)(C(=O)O)C5CC[C@]43C)C2[C@H]1C (stereo not given in full) | 8 | -5 | 0

Screening data deposited in PubChem by Broad Institute.
